# Records with an inconclusive call do not appear. Where a call stands in place of a potency, no number is given. Calls of active or inactive are those of the source. Unless noted, calls come from the whole dose curve; as a rule, active = well fitted cell-killing curve with a large enough effect; inconclusive = small, poorly fitted or top-dose-only effect; inactive = flat fitted curve, though single readings scatter.
# What was measured:
# [1] = Cell Viability - LYMP2-002 (AID 977);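 note: series mostly up to about 92 µM; compound exposure lasted 24 h at 37 °C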
# Summary of the method: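 In this qHTS viability screen, 2500 human lymphoblastoid cells per well receive compound for 24 hr at 37 C, and luciferase-based ATP luminescence gives the viability signal. Tetraoctylammonium bromide serves as positive control.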
# [2] = Cell Viability - LYMP2-008 (AID 980);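 note: cells exposed to compound for 24 h at 37 °C; nearly all actives have a fitted effect of over 60% in size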
# Summary of the method: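 Cells seeded at 2500/well and rested 5 hr at 37 C; compounds added over a concentration range and incubated 24 hr at 37 C; CellTiter-Glo added, 30 min at room temperature; luminescence read and AC50 fitted with Hill model.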
# [3] = Cell Viability - LYMP2-010 (AID 981);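 note: cells exposed to compound for 24 hours at 37 °C; nearly all actives have a fitted effect of over 55% in size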
# Summary of the method: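 Steps: seed 2500 LYMP2-010 cells per well; incubate 5 hr at 37 C; add compound; incubate 24 hr at 37 C; add CellTiter-Glo, wait 30 min at room temperature; read luminescence. Concentration-response fitted to Hill equation for AC50.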
# [4] = Cell Viability - LYMP2-012 (AID 982);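 note: cellular ATP by luciferase luminescence where a drop means cytotoxicity; cells exposed to compound for one day before reading; nearly all actives have a fitted effect of over 55% in size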
# [5] = Cell Viability - LYMP2-014 (AID 983);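 note: series mostly up to about 92 µM; cells exposed to compound for 24 h at 37 °C; nearly all actives have a fitted effect of over 50% in size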
# Summary of the method: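 Cells are plated at 2500/well and left 5 hr at 37 C. Compounds are added across a concentration range and incubated 24 hr at 37 C in complete medium. CellTiter-Glo is added, and luminescence is read after 30 min at room temperature.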
# [6] = Cell Viability - LYMP2-016 (AID 984);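 note: cells exposed to compound for 24 hours at 37 °C; nearly all actives have a fitted effect of over 55% in size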
# Summary of the method: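 Human lymphoblastoid cells (LYMP2-016), 2500/well in complete medium, preincubated 5 hr at 37 C, then compound-treated 24 hr at 37 C. Intracellular ATP read by CellTiter-Glo luminescence after 30 min at room temperature; AC50 from Hill-equation concentration-response fits.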
# [7] = Cell Viability - LYMP2-018 (AID 985);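 note: compound exposure lasted 24 hr at 37 °C; nearly all actives have a fitted effect of over 50% in size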
# Summary of the method: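 Seed 2500 lymphoblastoid cells per well, incubate 5 hr at 37 C, add compound and incubate 24 hr at 37 C, add CellTiter-Glo, wait 30 min at room temperature, then read luminescence.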
# [8] = Cell Viability - LYMP2-020 (AID 986);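 note: series mostly up to about 92 µM; cells exposed to compound for 24 h at 37 °C; nearly all actives have a fitted effect of over 55% in size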
# Summary of the method: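 Seed 2500 cells per well and incubate 5 hr at 37 C. Add compounds at a concentration series and incubate 24 hr at 37 C. Add CellTiter-Glo, wait 30 min at RT, read luminescence, and fit a Hill curve for AC50.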
# [9] = Cell Viability - LYMP2-022 (AID 987); note: nearly all actives have a fitted effect of over 55% in size
# Summary of the method: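 Cells were seeded at 2500 per well, rested 5 hr at 37 C, and treated with titrated compounds for 24 hr at 37 C. Cellular ATP was then quantified by luciferase luminescence, and AC50 values were derived from Hill-modelled concentration-response curves.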
# [10] = Cell Viability - LYMP2-024 (AID 988); note: nearly all actives have a fitted effect of over 60% in size
# Summary of the method: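 qHTS cytotoxicity, human lymphoblastoid line, complete medium; 24 h cpd treatment, 37 C; CellTiter-Glo ATP luminescence readout; tetraoctylammonium bromide positive control; AC50 via Hill fit.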
# [11] = Cell Viability - LYMP2-026 (AID 989);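 note: cells exposed to compound for 24 h at 37 °C; nearly all actives have a fitted effect of over 50% in size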
# Summary of the method: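 Cells are seeded at 2500 per well and held 5 hr at 37 C. Compounds are added in concentration series for 24 hr, then CellTiter-Glo reagent is applied and luminescence read.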
# [12] = Cell Viability - LYMP1-002 - Assay at 24 hr (AID 993)
# Summary of the method: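 Acute toxicity is measured as concentration-dependent loss of cellular ATP in a human lymphoblastoid line (Coriell LYMP1-002) after 24 h treatment in complete medium. ATP is quantified by luciferase luminescence and AC50 derived by Hill modelling.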
# [13] = Cell Viability - LYMP1-002 - Assay at 40 hr (AID 994); note: nearly all actives have a fitted effect of over 60% in size
# Summary of the method: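 Cells are plated at 2500 per well and rested 5 hr at 37 C. Compounds are added and incubated 40 hr at 37 C. CellTiter-Glo reagent is added for 30 min at room temperature before luminescence is read.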
# [14] = qHTS Assay for Identification of Small Molecule Inducers of Hypoxia Response (AID 2120; active = well fitted curve in the direction sought with a large enough effect in the signal ratio, with a control signal flat, not every such curve was filed as active; the % refers to the signal ratio)
# Summary of the method: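 Cell-based qHTS for reporter induction: hypoxia response element controlled beta-lactamase in ME-180 cells. Compounds incubated 17 h at 37 degrees C; activity from blue/green (460/530 nm) ratio, inducers ranked by AC50.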
# [15] = target: Estrogen receptor (Homo sapiens) (UniProt P03372); experiment: qHTS assay for small molecule antagonists of estrogen receptor alpha signaling (AID 588513; active = well fitted curve in the direction sought with a large enough effect in the signal ratio, with a control signal flat, not every such curve was filed as active; the % refers to the signal ratio)
# Summary of the method: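 ER-alpha-UAS-bla GripTite HEK 293 cells in medium with 2% charcoal/dextran-treated FBS were preincubated 4 h at 37 C, dosed with compound (1:2 titration), stimulated with 0.5nM 17-beta-estradiol for 18 h, then read by CCF4 beta-lactamase fluorescence.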
# [16] = target: Estrogen receptor (Homo sapiens) (UniProt P03372); experiment: qHTS assay for small molecule agonists of estrogen receptor alpha signaling (AID 588514; calls by dose curve; note: nearly all actives have a fitted effect of over 70% in size)
# Summary of the method: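 Efficacy is expressed against 20 nM 17-beta-estradiol (100%) and DMSO basal (0%); EC50 from Hill equation. Assay: beta-lactamase reporter in ER-alpha-UAS-bla HEK 293 cells, 18 h compound incubation, CCF4 detection.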
# [17] = target: Bile acid receptor (Homo sapiens) (UniProt Q96RI1); experiment: qHTS assay for small molecule antagonists of farnesoid X receptor signaling (AID 588526; calls by dose curve)
# Summary of the method: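 Concentration-response titrations were fitted to the Hill equation for half-maximal inhibition and maximal response, with data normalised to 50 uM chenodeoxycholic acid and DMSO control wells. Cells: FXR-UAS-bla HEK293T, dialyzed FBS.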
# [18] = target: Glucocorticoid receptor (Homo sapiens) (UniProt P04150); experiment: qHTS assay for small molecule antagonists of glucocorticoid receptor signaling (AID 588533; active = well fitted inhibition curve with a large enough effect in the signal ratio, with a control signal flat, not every such curve was filed as active; the % refers to the signal ratio;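 note: cells stimulated with 2 nM dexamethasone as agonist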)
# Summary of the method: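 Antagonist-mode qHTS: compound titrations added to GRE-bla HeLa cells, then dexamethasone 2 nM final; 18 h, 37 C. CCF4 FRET fluorescence normalized to dexamethasone and DMSO; IC50 from Hill fit.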
# [19] = target: Peroxisome proliferator-activated receptor gamma (Homo sapiens) (UniProt P37231); experiment: qHTS assay for small molecule agonists of peroxisome proliferator-activated receptor gamma signaling (AID 588536; active = well fitted curve in the direction sought with a large enough effect in the signal ratio, with a control signal flat, not every such curve was filed as active; the % refers to the signal ratio)
# Summary of the method: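 Compound treatment: 16 h, 37 C, HEK293 GeneBLAzer cells. Detection: CCF4, 2 h RT. Values: Hill-fit EC50, efficacy as % of 2 uM rosiglitazone.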
# [20] = target: Peroxisome proliferator-activated receptor gamma (Homo sapiens) (UniProt P37231); experiment: qHTS assay for small molecule antagonists of peroxisome proliferator-activated receptor gamma signaling (AID 588537; active = well fitted inhibition curve with a large enough effect in the signal ratio, with a control signal flat, not every such curve was filed as active; the % refers to the signal ratio;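 note: reporter cells co-stimulated with 50 nM rosiglitazone agonist during compound treatment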)
# Summary of the method: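 Compounds are tested as concentration series for inhibition of rosiglitazone-driven (50 nM) reporter expression in GeneBLAzer PPAR-gamma-UAS-bla HEK293 cells. After 16 h at 37 C, CCF4 substrate is added for 2 h at room temperature and blue/green fluorescence is measured.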
# [21] = target: Vitamin D3 receptor (Homo sapiens) (UniProt P11473); experiment: qHTS assay for small molecule antagonists of vitamin D receptor signaling (AID 588541; calls by dose curve;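 note: receptor activated by calcitriol during compound treatment; series mostly up to about 77 µM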)
# Summary of the method: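 VDR-UAS-bla HEK293T cells (2000/well, 2% charcoal-stripped FBS) were treated with titrated compounds plus 1-alpha,25-dihydroxyvitamin D3 (50 nM or 3 nM final) for 16 h at 37 C. CCF4 beta-lactamase fluorescence was read; Hill fits gave IC50.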
# [22] = target: Vitamin D3 receptor (Homo sapiens) (UniProt P11473); experiment: qHTS assay for small molecule agonists of vitamin D receptor signaling (AID 588543; calls by dose curve)
# Summary of the method: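 GeneBLAzer VDR-UAS-bla HEK293T cells in 2% charcoal-stripped FBS medium were dosed with compound titrations for 16 h at 37 °C; CCF4 β-lactamase readout (405 nm ex, 460/530 nm em). EC50 and efficacy from Hill fits, normalized to 50 nM calcitriol (100%) and DMSO (0%).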
# [23] = qHTS assay for small molecule agonists of retinoid X receptor alpha signaling (AID 588544; calls by dose curve); settings: HEK293T RXRa-UAS-bla, beta-lactamase reporter, 18 h; 530 nm emission
# [24] = target: Retinoic acid receptor RXR-alpha (Homo sapiens) (UniProt P19793); experiment: as above
# Chain of Retinoic acid receptor RXR-alpha (Homo sapiens) (P19793 whole entry, looked up): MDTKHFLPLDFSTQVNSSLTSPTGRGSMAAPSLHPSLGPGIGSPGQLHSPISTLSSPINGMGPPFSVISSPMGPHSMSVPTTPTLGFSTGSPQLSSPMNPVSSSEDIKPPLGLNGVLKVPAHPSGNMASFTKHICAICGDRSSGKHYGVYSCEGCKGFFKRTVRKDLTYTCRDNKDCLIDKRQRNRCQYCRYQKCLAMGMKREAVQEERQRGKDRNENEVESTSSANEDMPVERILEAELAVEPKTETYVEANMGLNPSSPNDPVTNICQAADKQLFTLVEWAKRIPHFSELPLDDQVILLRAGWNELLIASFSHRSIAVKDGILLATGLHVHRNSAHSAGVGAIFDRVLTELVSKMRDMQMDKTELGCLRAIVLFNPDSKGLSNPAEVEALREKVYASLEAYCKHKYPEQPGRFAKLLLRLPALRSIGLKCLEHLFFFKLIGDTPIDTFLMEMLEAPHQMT
# Chain of Peroxisome proliferator-activated receptor gamma (Homo sapiens) (P37231 whole entry, looked up): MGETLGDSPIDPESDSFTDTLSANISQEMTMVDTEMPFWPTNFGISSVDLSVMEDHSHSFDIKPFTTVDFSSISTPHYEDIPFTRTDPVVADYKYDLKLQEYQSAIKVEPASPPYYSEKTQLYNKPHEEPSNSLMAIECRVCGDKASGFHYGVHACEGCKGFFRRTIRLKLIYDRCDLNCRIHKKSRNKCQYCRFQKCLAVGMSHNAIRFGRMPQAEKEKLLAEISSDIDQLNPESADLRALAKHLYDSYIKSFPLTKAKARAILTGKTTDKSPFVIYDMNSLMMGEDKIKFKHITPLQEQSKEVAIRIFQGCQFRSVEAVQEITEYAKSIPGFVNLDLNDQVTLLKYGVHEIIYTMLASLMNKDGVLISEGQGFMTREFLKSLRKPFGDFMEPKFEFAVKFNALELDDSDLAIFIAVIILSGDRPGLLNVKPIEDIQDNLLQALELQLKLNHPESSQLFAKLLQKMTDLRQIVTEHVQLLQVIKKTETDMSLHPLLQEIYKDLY
# Chain of Estrogen receptor (Homo sapiens) (P03372 whole entry, looked up): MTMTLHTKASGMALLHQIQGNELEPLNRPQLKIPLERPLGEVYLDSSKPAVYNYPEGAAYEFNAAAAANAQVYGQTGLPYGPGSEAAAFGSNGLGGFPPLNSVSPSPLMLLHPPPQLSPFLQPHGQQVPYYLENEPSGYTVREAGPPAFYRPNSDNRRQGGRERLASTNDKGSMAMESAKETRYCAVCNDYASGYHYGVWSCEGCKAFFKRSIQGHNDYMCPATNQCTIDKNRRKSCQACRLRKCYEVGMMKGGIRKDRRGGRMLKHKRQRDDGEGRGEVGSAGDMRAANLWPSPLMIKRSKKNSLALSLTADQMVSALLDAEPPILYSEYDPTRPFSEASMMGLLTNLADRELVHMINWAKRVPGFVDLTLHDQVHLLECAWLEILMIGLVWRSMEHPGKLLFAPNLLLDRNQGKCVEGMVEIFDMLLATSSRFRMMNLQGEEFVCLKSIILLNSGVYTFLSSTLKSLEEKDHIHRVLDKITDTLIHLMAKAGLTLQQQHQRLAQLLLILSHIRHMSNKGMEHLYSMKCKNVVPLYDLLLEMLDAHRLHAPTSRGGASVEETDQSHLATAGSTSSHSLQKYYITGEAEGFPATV
# Chain of Vitamin D3 receptor (Homo sapiens) (P11473 whole entry, looked up): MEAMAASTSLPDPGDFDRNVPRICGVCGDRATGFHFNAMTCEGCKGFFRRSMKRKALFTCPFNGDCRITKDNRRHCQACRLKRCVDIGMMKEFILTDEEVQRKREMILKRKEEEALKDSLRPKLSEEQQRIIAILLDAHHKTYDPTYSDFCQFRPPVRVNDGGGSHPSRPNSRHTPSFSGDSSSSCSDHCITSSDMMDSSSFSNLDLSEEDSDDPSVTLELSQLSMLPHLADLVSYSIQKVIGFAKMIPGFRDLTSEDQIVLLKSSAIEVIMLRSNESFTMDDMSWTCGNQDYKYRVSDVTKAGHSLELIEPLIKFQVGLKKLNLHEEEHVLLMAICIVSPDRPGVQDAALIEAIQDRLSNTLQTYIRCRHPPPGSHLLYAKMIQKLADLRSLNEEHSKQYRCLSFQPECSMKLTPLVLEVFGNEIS
# Chain of Glucocorticoid receptor (Homo sapiens) (P04150 whole entry, looked up): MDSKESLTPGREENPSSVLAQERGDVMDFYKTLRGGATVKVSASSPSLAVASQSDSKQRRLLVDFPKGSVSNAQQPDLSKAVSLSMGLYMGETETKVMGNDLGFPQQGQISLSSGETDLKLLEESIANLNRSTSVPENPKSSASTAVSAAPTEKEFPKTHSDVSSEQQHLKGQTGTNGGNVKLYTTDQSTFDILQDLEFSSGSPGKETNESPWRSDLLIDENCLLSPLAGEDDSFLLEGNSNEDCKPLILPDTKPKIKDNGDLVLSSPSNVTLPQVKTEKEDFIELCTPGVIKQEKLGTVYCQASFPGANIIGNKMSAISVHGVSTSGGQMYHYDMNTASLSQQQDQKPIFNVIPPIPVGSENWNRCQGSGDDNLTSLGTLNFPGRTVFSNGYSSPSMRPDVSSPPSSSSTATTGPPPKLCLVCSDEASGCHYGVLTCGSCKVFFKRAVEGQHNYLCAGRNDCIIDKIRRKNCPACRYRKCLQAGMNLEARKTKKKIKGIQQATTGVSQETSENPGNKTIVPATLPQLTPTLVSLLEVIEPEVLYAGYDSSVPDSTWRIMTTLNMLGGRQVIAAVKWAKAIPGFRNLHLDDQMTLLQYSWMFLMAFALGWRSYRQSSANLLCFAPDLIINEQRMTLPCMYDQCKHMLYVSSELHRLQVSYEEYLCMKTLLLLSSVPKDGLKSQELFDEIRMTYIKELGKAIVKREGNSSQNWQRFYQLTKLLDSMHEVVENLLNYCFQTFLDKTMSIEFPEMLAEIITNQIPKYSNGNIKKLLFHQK
# Chain of Bile acid receptor (Homo sapiens) (Q96RI1 whole entry, looked up): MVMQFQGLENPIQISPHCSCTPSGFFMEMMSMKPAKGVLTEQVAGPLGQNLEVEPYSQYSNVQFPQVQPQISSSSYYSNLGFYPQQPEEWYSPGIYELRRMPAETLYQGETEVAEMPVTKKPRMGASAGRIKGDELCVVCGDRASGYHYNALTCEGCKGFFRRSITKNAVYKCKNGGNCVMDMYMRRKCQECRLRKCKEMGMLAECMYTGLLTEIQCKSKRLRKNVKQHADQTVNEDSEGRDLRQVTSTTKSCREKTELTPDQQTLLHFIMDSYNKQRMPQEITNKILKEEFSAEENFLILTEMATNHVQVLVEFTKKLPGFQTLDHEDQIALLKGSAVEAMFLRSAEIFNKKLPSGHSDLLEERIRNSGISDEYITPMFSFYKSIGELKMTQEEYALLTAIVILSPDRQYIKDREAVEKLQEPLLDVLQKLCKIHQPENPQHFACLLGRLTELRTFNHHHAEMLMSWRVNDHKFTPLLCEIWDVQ
compound,measurement,setting,value
COC(=O)c1ccccc1C(=O)OC,outcome,[1],inactive
same,outcome,[2],inactive
same,Potency,[3],inactive
same,outcome,[4],inactive
same,outcome,[5],inactive
same,outcome,[6],inactive
same,outcome,[7],inactive
same,outcome,[8],inactive
same,outcome,[9],inactive
same,outcome,[10],inactive
same,outcome,[11],inactive
same,outcome,[12],inactive
same,Potency,[13],inactive
same,outcome,[14],inactive
same,Potency,[15],inactive
same,Potency,[16],inactive
same,Potency,[17],inactive
same,Potency,[18],inactive
same,outcome,[19],inactive
same,Potency,[20],inactive
same,outcome,[21],inactive
same,Potency,[22],inactive
same,max response,[23],-8.66%
same,outcome,[24],inactive

# — PubChem BioAssay (NCATS)
